Source: publication PMC5540273 (PLoS ONE, 2017)

Key:
Details in all cases: concentration: 1 μM, replicates: in singlicate; n = 1
CDKL3 = test system: CDKL3
CDKL5 = test system: CDKL5
CHEK1 = test system: CHEK1
CHEK2 = test system: CHEK2
CIT = test system: CIT
CLK1 = test system: CLK1
CLK2 = test system: CLK2
CLK3 = test system: CLK3
CLK4 = test system: CLK4
CSF1R-autoinhibited = test system: CSF1R-autoinhibited
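Note: KINOMEscan kinase panel screen.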

Row | SMILES | %Inh (CDKL3) [%] | %Inh (CDKL5) [%] | %Inh (CHEK1) [%] | %Inh (CHEK2) [%] | %Inh (CIT) [%] | %Inh (CLK1) [%] | %Inh (CLK2) [%] | %Inh (CLK3) [%] | %Inh (CLK4) [%] | %Inh (CSF1R-autoinhibited) [%]
1 | O=C(Nc1n[nH]c2nc(-c3ccccc3)c(Cl)cc12)C1CC1 [SB-734909] | 2 | 0 | 0 | 22 | 0 | 0 | 0 | 15 | 0 | 0
2 | Cc1cccc(-c2nc(Nc3ccc4c(cnn4C)c3)c3ccccc3n2)n1 [GW876731] | 12 | 0 | 0 | 0 | 12 | 0 | 10 | 0 | 0 | 0
3 | Nc1nccc2scc(-c3ccc4c(c3)CCN4C(=O)Cc3ccccc3)c12 [GSK2576924] | 0 | 0 | 0 | 0 | 46 | 34 | 19 | 0 | 25 | 0
4 | COc1cc2nccc(Nc3cccc(Oc4ccccc4)c3)c2cc1OC.Cl [GW284543] | 0 | 0 | 0 | 0 | 0 | 21 | 0 | 0 | 0 | 32
5 | CCC(=O)c1c(-c2ccccc2)c2cc(Cl)ccc2c(=O)n1Cc1cc(S(C)(=O)=O)n(CC(N)=O)n1 | 16 | 0 | 0 | 0 | 11 | 0 | 7 | 0 | 63 | 0
6 | O=C(NCCNc1ccnc(Nc2ccc(F)cc2)n1)Nc1ccc2c(c1)OCO2 [GSK1379882] | 0 | 4 | 0 | 18 | 44 | 17 | 13 | 9 | 17 | 13
7 | O=C(Nc1n[nH]c2nc(-c3ccccc3)c(Br)cc12)C1CC1 [SB-708998] | 0 | 0 | 15 | 0 | 19 | 17 | 0 | 0 | 21 | 0
8 | FC(F)(F)c1ccc(-c2ncn(CCCN3CCOCC3)c2-c2ccncc2)cc1 [SB-217780] | 0 | 16 | 0 | 33 | 0 | 12 | 0 | 0 | 0 | 0
9 | C[C@@H]1CC[C@H](C(=O)NC2CCCCC2)CN1c1cc(-c2ccc3c(N)n[nH]c3c2)nc(N)n1 [GSK2291363] | 0 | 4 | 0 | 22 | 24 | 40 | 26 | 16 | 35 | 31
10 | Cc1cccc(-c2cc(-c3c[nH]nc3-c3ccccn3)ccn2)c1 [GW679395] | 0 | 0 | 0 | 0 | 45 | 18 | 2 | 0 | 6 | 0
11 | Cc1ccc(Oc2ccc(Nc3ncnc4cc[nH]c34)cc2C)cn1 | 3 | 3 | 6 | 22 | 57 | 0 | 0 | 0 | 24 | 0
12 | CCC(=O)c1c(-c2ccccc2)c2cc(Cl)ccc2c(=O)n1Cc1ccc(C(=O)O)cc1 | 0 | 0 | 0 | 0 | 0 | 0 | 0 | 0 | 0 | 0
13 | CCS(=O)(=O)c1ccc(OC)c(Nc2ncc(-c3ccc(F)cc3)o2)c1.Cl [GW591947] | 59 | 0 | 0 | 0 | 21 | 25 | 40 | 79 | 23 | 0
14 | Nc1ncnc2c1ncn2-c1cccc2ccccc12 [SKF-97184] | 26 | 3 | 0 | 17 | 35 | 0 | 3 | 6 | 0 | 33
15 | O=C(Nc1ccc2c(c1)OCO2)NC1CCN(c2ccnc(NCc3ccc(F)cc3)n2)CC1 [GSK1379859] | 0 | 3 | 19 | 0 | 0 | 23 | 0 | 0 | 10 | 0
16 | Cc1nnc(-c2ccc(C)c(-c3ccc(C(=O)O)cc3)c2)o1 [GW608005] | 0 | 0 | 5 | 0 | 32 | 10 | 0 | 0 | 0 | 0

Row | SMILES | %Inh (CDKL3) [%] | %Inh (CDKL5) [%] | %Inh (CHEK1) [%] | %Inh (CHEK2) [%] | %Inh (CIT) [%] | %Inh (CLK1) [%] | %Inh (CLK2) [%] | %Inh (CLK3) [%] | %Inh (CLK4) [%] | %Inh (CSF1R-autoinhibited) [%]
17 | COc1ccc(-c2coc3ccc(-c4nnc(SCc5cccc(C#N)c5)o4)cc23)cc1 | 0 | 9 | 0 | 0 | 5 | 47 | 10 | 0 | 57 | 0
18 | COc1ccc(Nc2nccc(N3CCC(NS(=O)(=O)c4ccc(NC(C)=O)cc4)C3)n2)cc1 (centres unmarked) [GSK1379729] | 4 | 0 | 14 | 0 | 22 | 25 | 0 | 0 | 27 | 0
19 | O=c1cc(N2CCOCC2)nc2n(Cc3ccc(F)c(Cl)c3)ccn12 [GSK2297099] | 0 | 10 | 4 | 0 | 4 | 63 | 45 | 26 | 45 | 0
20 | CCC(=O)c1c(-c2ccccc2)c2cc(Cl)ccc2c(=O)n1Cc1cc(C(=O)NC2CC2)n(C)n1 | 0 | 6 | 0 | 6 | 7 | 0 | 0 | 0 | 0 | 0
21 | COc1ccc(CNC(=O)NC2CCN(c3ccnc(Nc4ccc(F)cc4)n3)C2)cc1 (centres unmarked) [GSK1379706] | 0 | 0 | 8 | 48 | 9 | 16 | 0 | 0 | 8 | 50
22 | COc1cccc(-n2cnc3c(N)ncnc32)c1 [SKF-97416] | 0 | 14 | 0 | 25 | 8 | 6 | 3 | 0 | 0 | 16
23 | CCC(=O)c1c(-c2ccccc2)c2cc(Cl)ccc2c(=O)n1Cc1cc(S(C)(=O)=O)n(CCC(C)(C)O)n1 | 17 | 40 | 13 | 19 | 2 | 0 | 1 | 9 | 2 | 6
24 | Cc1ccccc1COc1cc(-n2cnc3cc(Cl)ccc32)sc1C(N)=O [GW813349] | 23 | 2 | 0 | 0 | 21 | 18 | 3 | 0 | 6 | 0
25 | CCn1c(-c2nonc2N)nc2ccccc21 [SB-693162/GW549034] | 3 | 25 | 0 | 0 | 31 | 0 | 0 | 0 | 0 | 8
26 | CC(C)(C)c1ccc(C(=O)Nc2cn3cc(-c4ccccc4)ccc3n2)cc1 | 0 | 0 | 4 | 0 | 2 | 33 | 7 | 9 | 7 | 0
27 | COc1cccc(C2=C(N(C)c3ccccc3)C(=O)NC2=O)c1 [SB-334865] | 0 | 0 | 0 | 0 | 6 | 15 | 0 | 0 | 13 | 0
28 | CCS(=O)c1ccc(-c2coc3ccc(-c4nnc(C)o4)cc23)cc1 (centres unmarked) | 0 | 0 | 0 | 0 | 2 | 0 | 0 | 0 | 5 | 8
29 | Cl.c1ccc(Cn2cnc3cc(Nc4ncnc5ccccc45)ccc32)cc1 [GW272142] | 0 | 0 | 0 | 0 | 0 | 27 | 0 | 72 | 20 | 0
30 | COc1cc(OC)cc(-c2cc3cnc(N)nc3nc2NC(=O)NC(C)(C)C)c1 | 2 | 0 | 0 | 10 | 0 | 30 | 0 | 0 | 7 | 0
31 | Nc1nc(N)c2nc(-c3ccccc3)[nH]c2n1 [SKF-12778] | 2 | 4 | 0 | 0 | 17 | 36 | 11 | 13 | 32 | 0
32 | Nc1ncnc2c1ncn2-c1ccc(Cl)cc1 [AH2635] | 0 | 0 | 0 | 0 | 26 | 28 | 19 | 0 | 3 | 0
